The record followed here is PubChem BioAssay (NCATS).

Values without a mark were called inactive. Records with an inconclusive call do not appear. Activity calls are given as the source filed them. Unless noted, calls come from the whole dose curve; as a rule, active = well fitted curve in either direction with a large enough effect (not every such curve was filed as active); inconclusive = small, poorly fitted or top-dose-only effect, or another doubt; inactive = flat fitted curve, though single readings scatter.

Assay [1] concerns the target Lysosomal acid glucosylceramidase (Homo sapiens) (UniProt P04062). The assay can be described thus: Glucocerebrosidase-p2 (AID 348; in the data active = potency below about 10 µM; note: potency is the fitted concentration of half-maximal effect). The settings on record: purified GBA, blue fluorogenic substrate, 40 min. The essentials: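 Normal human glucocerebrosidase (0.2 nM) with blue fluorogenic substrate (80 uM final) in citrate/phosphate pH 5.9 with 10mM sodium taurocholate, 0.01% tween-20; 40 min RT, NaOH/glycine stop; fluorescence Ex 365/Em 440; AC50 from a titration from 0.6 nM upwards.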

The nature of assay [2]: AP1 Signaling Pathway (AID 357).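 Note: ME-180 reporter cells stimulated with EGF at its EC50 level; % is set by controls: 0 for no effect and ±100 for the full control effect.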 Conditions: ME-180 AP-1-bla reporter, EGF-induced, beta-lactamase ratio, 5 h; at 7.69 µM (top of the series) unless noted. In a few lines: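 A ratiometric CCF4 readout (405 nm excitation; 460 and 530 nm emission) quantified AP-1-driven beta-lactamase in ME-180 cells after 5 h with compound and EC50 EGF; AC50 values were derived for activators and inhibitors.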

The target of assay [3] is Cytochrome P450 1A2 (Homo sapiens) (UniProt P05177). As to the kind of experiment: p450-cyp1a2 (AID 410; calls by dose curve; note: potency is the fitted concentration of half-maximal effect;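 for activity change, negative = inhibition: -100% = full effect of reference inhibitor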). The settings on record: recombinant CYP1A2, luciferin-ME demethylation, luminescence; series mostly up to 11.4 µM. The essentials:
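Read-out is luminescence from luciferin produced by CYP1A2 demethylation of Luciferin-ME (100uM, at Km). Detection reagent stopped the 60 min NADPH-dependent reaction; signals were normalized to 57 uM furafylline.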

The nature of assay [4]: Stat Signaling Pathway (AID 446).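 Note: ME-180 cervical cancer cells given 40 pM IL-6 alongside compound; SIE-controlled beta-lactamase reporter measured as 460/530 nm FRET emission ratio; % is set by controls: 0 for no effect and ±100 for the full control effect.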 Conditions: ME-180 (cervical carcinoma) SIE beta-lactamase reporter, IL-6 stimulated, 5 h; at 7.69 µM (top of the series) unless noted. In a few lines:
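Compound effects on IL-6-induced STAT reporter activity were measured in ME-180 cells. After overnight culture, cells were co-treated with 40 pM IL-6 for 5 hrs before beta-lactamase substrate loading at room temperature.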

Assay [5] addresses Glucocorticoid receptor (Homo sapiens) (UniProt P04150). As to the kind of experiment: GR-GFP Redistribution (AID 450;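 active = compounds whose dose series gives a full or clear partial fitted curve of increased nuclear translocation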; note: potency is the fitted concentration of half-maximal effect). The settings on record: U2OS GR-GFP nuclear translocation, laser cytometry, 2 h.
The target is the same in assay [6]. As to the kind of experiment: GR-EFC Redistribution (AID 451; calls by dose curve; note: potency is the fitted concentration of half-maximal effect). The settings on record: CHO-K1 GR-EFC translocation, beta-gal luminescence, 2 h. The essentials:
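Translocation of GR-ED fusion to nuclear EA restores b-gal, read by luminescence after 1 h room-temperature detection. Engineered CHO-K1 biosensor cells, 1,000/well, exposed 2 h at 37 C to titrations up to 46 uM final.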

The target of assay [7] is Mitogen-activated protein kinase 10 (Mus musculus) (UniProt Q61831). The assay can be described thus: JNK3 AlphaScreen Assay (AID 530).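 Note: kinase came from lysate of stimulated human HepG2 cells; signal reports phosphorylation of biotinylated GST-cJun 1-79 at Ser73 with 10 µM ATP; % is set by controls: 0 for no effect and ±100 for the full control effect.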 Conditions: JNK3 lysate, c-Jun phosphorylation; series mostly up to 11.4 µM. The essentials: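 Kinase buffer: 20 mM Tris-HCl pH 7.6, 10 mM MgCl2, 1 mM DTT, 0.1 mM Na3VO4, 0.01% Tween-20; ATP 10 uM. Substrate biotin-GST-cJun(1-79), enzyme from activated HepG2 lysates. Detection by Ser73 phospho-antibody AlphaScreen.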
In general terms: In Alpha technology, singlet oxygen from a donor bead excites a nearby acceptor bead.

Assay [8] concerns the target 3',5'-cyclic-AMP phosphodiesterase 4B (Homo sapiens) (UniProt Q07343). As to the kind of experiment: qHTS Assay for Inhibitors of PDE-IV (AID 607; active = well fitted activation curve with a large enough effect in the main read-out, with a control signal flat, not every such curve was filed as active; note: % of control where 0% means no effect). Conditions: HEK293 ACTOne CNG channel cells, membrane potential fluorescence; series mostly up to 22.9 µM. The essentials:
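ACTOne HEK293 cells carry a modified cAMP-gated CNG channel and express endogenous PDE4; plated 1000 cells/well, compounds up to 22.9 uM final. Membrane-potential dye fluorescence (ex 535/em 590) was read; parental cells received 10 uM forskolin + 100 uM RO 20-1724.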
A general note: Quantitative high-throughput screening tests each substance at several concentrations.

The target in assay [9] is Cytochrome P450 2C9 (Homo sapiens) (UniProt P11712). As to the kind of experiment: qHTS Assay for Inhibitors and Substrates of Cytochrome P450 2C9 (AID 883; active = well fitted curve in the direction sought with a large enough effect; an effect the other way counts as inactive or inconclusive; note: potency is the fitted concentration of half-maximal effect; nearly all actives have a fitted effect of over 60% in size). The settings on record: recombinant CYP2C9, luciferin-H luminescence, 60 min; series mostly up to 11.4 µM. In a few lines:
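Turnover of Luciferin-H (100uM, KM) by 10nM human CYP2C9 was measured over 60 min at 37C with NADPH regeneration; inhibitors and some substrates reduce luminescence. Data normalized to sulphaphenazole 57uM.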

In assay [10] the target is Cytochrome P450 3A4 (Homo sapiens) (UniProt P08684). The assay can be described thus: qHTS Assay for Activators of Cytochrome P450 3A4 (AID 885; active = well fitted curve in the direction sought with a large enough effect; an effect the other way counts as inactive or inconclusive; note: nearly all actives have a fitted effect of over 65% in size). The settings on record: recombinant CYP3A4, Luciferin-PPXE luminescence, 60 min; series mostly up to 11.4 µM. In a few lines:
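CYP3A4 activity: Luciferin-PPXE O-dealkylation, 25uM substrate, 200mM KPO4, RT throughout. Read-out is luciferase luminescence; higher values reflect activation.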

Assay [11] deals with Cytochrome P450 2C19 (Homo sapiens) (UniProt P33261). The assay can be described thus: qHTS Assay for Inhibitors and Substrates of Cytochrome P450 2C19 (AID 899; active = well fitted curve in the direction sought with a large enough effect; an effect the other way counts as inactive or inconclusive; note: potency is the fitted concentration of half-maximal effect; nearly all actives have a fitted effect of over 60% in size). Conditions: recombinant CYP2C19, luciferin-H EGE luminescence; series mostly up to 11.4 µM. The essentials:
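Reactions contain 5nM enzyme, 10uM Luciferin-H EGE (KM) and 50mM KPO4; compound preincubates 10 min at 37C, NADPH regeneration starts turnover for 60 min. Luminescence after detection reagent gives activity.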

Chain of 3',5'-cyclic-AMP phosphodiesterase 4B (Homo sapiens) (Q07343 whole entry, looked up): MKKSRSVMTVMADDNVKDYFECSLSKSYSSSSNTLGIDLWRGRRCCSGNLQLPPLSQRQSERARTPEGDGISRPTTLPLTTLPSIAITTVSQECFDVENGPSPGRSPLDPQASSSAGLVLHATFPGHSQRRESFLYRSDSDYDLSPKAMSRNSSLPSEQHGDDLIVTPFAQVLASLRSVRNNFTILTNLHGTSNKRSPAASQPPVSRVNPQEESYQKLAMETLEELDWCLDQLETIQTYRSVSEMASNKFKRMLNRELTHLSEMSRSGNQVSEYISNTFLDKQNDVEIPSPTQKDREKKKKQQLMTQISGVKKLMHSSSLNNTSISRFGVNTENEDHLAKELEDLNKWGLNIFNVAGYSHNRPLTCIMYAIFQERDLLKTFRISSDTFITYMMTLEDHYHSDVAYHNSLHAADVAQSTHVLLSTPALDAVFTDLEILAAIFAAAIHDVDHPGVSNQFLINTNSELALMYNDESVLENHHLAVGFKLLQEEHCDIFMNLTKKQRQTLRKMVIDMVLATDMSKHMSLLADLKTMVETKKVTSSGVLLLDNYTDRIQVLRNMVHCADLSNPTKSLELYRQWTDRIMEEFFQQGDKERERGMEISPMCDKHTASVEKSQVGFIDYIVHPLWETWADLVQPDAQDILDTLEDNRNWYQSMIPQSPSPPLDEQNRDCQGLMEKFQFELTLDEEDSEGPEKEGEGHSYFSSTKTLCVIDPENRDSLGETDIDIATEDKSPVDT
Chain of Glucocorticoid receptor (Homo sapiens) (P04150 whole entry, looked up): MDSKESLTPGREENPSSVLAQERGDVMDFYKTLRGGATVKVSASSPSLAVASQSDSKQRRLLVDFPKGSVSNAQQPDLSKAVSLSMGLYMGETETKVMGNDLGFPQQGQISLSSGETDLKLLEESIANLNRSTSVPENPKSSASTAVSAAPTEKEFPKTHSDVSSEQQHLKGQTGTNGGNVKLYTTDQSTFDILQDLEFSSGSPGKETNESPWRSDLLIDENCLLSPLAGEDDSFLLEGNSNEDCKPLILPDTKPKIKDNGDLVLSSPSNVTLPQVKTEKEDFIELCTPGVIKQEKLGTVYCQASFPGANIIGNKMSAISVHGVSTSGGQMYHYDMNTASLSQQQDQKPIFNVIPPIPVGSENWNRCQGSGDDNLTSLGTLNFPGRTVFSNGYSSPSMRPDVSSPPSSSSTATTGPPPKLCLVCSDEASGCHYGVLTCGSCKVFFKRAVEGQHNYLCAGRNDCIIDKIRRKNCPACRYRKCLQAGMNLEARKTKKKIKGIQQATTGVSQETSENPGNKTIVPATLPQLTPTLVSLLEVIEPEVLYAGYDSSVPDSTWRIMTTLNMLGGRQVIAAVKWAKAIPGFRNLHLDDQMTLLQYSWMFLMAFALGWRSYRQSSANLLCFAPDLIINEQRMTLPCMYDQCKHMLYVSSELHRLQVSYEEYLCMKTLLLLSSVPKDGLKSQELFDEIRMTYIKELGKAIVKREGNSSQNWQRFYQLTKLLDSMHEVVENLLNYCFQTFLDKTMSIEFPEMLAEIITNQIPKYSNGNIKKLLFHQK
Chain of Cytochrome P450 1A2 (Homo sapiens) (P05177 whole entry, looked up): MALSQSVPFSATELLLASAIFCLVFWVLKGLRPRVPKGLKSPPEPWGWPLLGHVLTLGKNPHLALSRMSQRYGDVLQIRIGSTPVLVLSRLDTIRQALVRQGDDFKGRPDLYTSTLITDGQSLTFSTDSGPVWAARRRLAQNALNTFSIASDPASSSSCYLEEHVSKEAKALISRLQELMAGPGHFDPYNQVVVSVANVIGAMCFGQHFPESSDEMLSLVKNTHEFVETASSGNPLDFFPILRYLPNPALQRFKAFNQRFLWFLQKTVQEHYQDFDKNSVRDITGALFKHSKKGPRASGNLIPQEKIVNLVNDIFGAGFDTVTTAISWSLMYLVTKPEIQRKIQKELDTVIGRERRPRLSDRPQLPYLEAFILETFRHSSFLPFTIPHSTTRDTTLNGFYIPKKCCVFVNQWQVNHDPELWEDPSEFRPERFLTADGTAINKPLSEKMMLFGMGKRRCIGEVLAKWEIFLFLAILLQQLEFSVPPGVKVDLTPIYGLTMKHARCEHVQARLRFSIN
Chain of Lysosomal acid glucosylceramidase (Homo sapiens) (P04062 whole entry, looked up): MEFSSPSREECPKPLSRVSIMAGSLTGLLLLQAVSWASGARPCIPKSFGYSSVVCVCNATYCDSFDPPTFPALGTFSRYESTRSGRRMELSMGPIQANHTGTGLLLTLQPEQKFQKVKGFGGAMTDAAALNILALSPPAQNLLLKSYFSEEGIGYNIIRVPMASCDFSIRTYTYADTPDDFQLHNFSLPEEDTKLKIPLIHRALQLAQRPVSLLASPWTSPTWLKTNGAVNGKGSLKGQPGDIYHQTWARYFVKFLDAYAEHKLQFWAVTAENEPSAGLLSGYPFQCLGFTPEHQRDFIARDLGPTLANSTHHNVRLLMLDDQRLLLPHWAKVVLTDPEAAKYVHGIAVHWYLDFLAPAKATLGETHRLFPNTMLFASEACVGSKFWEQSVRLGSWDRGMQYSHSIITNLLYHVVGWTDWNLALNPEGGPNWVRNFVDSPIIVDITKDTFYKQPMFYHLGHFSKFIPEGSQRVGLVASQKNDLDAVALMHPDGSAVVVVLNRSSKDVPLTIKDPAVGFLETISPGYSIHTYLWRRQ
Chain of Cytochrome P450 2C9 (Homo sapiens) (P11712 whole entry, looked up): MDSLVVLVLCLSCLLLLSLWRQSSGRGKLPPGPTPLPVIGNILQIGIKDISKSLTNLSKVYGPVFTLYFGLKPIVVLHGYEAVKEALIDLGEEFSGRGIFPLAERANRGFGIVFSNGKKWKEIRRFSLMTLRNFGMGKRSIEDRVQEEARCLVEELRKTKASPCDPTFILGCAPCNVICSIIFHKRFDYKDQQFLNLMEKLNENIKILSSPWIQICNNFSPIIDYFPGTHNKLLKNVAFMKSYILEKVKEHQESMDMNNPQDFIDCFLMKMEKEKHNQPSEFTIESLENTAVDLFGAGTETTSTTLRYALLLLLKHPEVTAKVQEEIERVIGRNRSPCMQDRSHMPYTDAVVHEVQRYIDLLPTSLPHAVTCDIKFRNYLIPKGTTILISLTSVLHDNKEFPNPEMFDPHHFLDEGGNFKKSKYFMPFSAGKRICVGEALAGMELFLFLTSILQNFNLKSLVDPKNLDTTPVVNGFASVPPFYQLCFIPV
Chain of Cytochrome P450 2C19 (Homo sapiens) (P33261 whole entry, looked up): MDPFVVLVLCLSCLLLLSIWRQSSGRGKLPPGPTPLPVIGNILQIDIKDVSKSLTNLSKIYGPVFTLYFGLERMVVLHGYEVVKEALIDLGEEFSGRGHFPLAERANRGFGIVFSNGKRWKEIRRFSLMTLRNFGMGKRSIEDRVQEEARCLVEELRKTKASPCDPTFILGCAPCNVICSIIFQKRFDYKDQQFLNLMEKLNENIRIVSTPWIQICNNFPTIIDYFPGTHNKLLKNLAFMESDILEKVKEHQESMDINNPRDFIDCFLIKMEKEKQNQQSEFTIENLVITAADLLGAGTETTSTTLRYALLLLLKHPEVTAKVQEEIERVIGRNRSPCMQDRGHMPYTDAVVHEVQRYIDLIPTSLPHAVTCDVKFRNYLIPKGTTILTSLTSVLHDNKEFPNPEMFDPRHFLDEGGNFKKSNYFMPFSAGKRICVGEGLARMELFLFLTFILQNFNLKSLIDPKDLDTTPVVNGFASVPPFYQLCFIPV
Chain of Cytochrome P450 3A4 (Homo sapiens) (P08684 whole entry, looked up): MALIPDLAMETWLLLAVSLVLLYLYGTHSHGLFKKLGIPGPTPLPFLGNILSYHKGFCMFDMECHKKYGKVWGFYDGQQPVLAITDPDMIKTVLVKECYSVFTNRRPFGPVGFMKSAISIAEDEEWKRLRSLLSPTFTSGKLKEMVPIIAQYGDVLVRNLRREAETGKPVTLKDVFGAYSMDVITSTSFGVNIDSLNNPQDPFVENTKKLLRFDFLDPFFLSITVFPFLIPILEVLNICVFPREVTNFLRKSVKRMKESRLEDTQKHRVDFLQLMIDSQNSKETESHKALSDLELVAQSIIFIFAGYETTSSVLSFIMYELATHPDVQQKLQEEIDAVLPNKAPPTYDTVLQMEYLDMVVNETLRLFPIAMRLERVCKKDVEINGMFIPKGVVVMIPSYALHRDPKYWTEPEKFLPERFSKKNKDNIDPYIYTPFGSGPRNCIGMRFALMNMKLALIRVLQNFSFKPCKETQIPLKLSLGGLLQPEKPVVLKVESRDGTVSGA

As to `CN(C)Cc1ccc(-c2cc3onc(-c4ccccc4)c3c(=O)n2C)cc1`, the figures for the Potency in [1], in assay [5] and in assay [6] were greater than 11.4 µM, greater than 46 µM and greater than 9.22 µM, respectively. Besides, the activity change, negative = inhibition in [2] is 12.1%. Also, the Potency result in assay [3], in assay [7] and in assay [8] was “inactive” throughout. Moreover, the activity, negative = inhibition in assay [4] was -3.19%.

`CC(C)C12CC[C@@]3(CC[C@H]4[C@@](C)(CCC[C@]4(C)C(=O)O)[C@@H]3C1)[C@@H](CN)C2`: the Potency in assay [1] is greater than 11.4 µM; in [5], greater than 46 µM; in [6], greater than 9.22 µM. In addition, in assay [2], the activity change, negative = inhibition was -3.83%. Besides, the Potency entry in assay [3], in [7] and in assay [8] was “inactive” each time. In addition, the activity, negative = inhibition in assay [4] is 1.18%.

Take `CC(C)C(=O)C(C)(C)CCc1ccccn1`: the Potency in [1] was greater than 11.4 µM; in assay [3], 2.51 µM (active); in assay [5] it was greater than 46 µM; in [6] it was greater than 9.22 µM. Besides, the activity change, negative = inhibition in [2] is 27.3%. The activity, negative = inhibition in assay [4] is 1.04%. Besides, the Potency entry in [7] and in assay [8] was “inactive” throughout.

On to `C[C@@H]1c2ccccc2Cn2cc3c(c21)C(=O)c1cccc(OP(=O)(O)OCc2ccccc2)c1C3=O`, for which the Potency in [1] was greater than 11.4 µM; in [3] it was 3.16 µM (active); in assay [5] it was greater than 46 µM; in [6], greater than 9.22 µM. Further, the activity change, negative = inhibition in assay [2] is -3.62%. Moreover, the activity, negative = inhibition in [4] is -19.6%. Also, the Potency entry in [7] and in assay [8] was “inactive” in each case.

Regarding `Oc1ccc2ccccc2c1/C=C\c1ccc2c(Br)cc(Br)c(O)c2n1`, the Potency in assay [1] was greater than 11.4 µM; in [3], 3.98 µM (active); in assay [5], greater than 46 µM; in assay [6], greater than 9.22 µM; in assay [9] it was 2.51 µM (active). Further, the activity change, negative = inhibition in assay [2] is -7.49%. Further, the activity, negative = inhibition in assay [4] is 1.04%. The Potency result in assay [7] and in assay [8] was “inactive” throughout.

In the case of `OC[C@@H]1O[C@H](n2cnc3c(/C=C(\O)c4ccccc4)ncnc32)[C@H](O)[C@@H]1O`, the Potency was greater than 11.4 µM in assay [1], 0.501 µM (active) in assay [3], greater than 46 µM in [5] and greater than 9.22 µM in assay [6]. In assay [2], the activity change, negative = inhibition is -7.91%. The activity, negative = inhibition in assay [4] is -0.249%. Besides, the Potency entry in assay [7] and in assay [8] was “inactive” in each case.

As to `Oc1ccc(Cc2cc(Cl)cc(Cl)c2O)cc1Cl`, the Potency in assay [1] is greater than 11.4 µM; in assay [3], 1.58 µM (active); in assay [5] it was greater than 46 µM; in assay [6], greater than 9.22 µM; in assay [9], 0.199 µM (active); in assay [11], 1.26 µM (active). In assay [2], the activity change, negative = inhibition is -21.8%. Besides, the activity, negative = inhibition in [4] was -9.97%. The Potency result in assay [7], in assay [8] and in [10] was “inactive” throughout.

`COc1ccc2cc1Oc1ccc(cc1)C[C@@H]1c3c(cc(OC)c4c3Oc3cc5c(cc3O4)CCN[C@H]5C2)CCN1C`: the Potency in [1] was greater than 11.4 µM; in [5], greater than 46 µM; in assay [6], greater than 9.22 µM. Besides, the activity change, negative = inhibition in assay [2] was -4.55%. For the same compound, the Potency entry in [3], in [7] and in assay [8] was “inactive” throughout. The activity, negative = inhibition in assay [4] is 14.2%.
